# Columns and labels:
# Assay in all cases: DAPPL (digital affinity profiling via proximity ligation, sequencing); 10 mM Tris-HCl pH 7.5, 50 mM NaCl, 1 mM DTT, 4% glycerol, room temperature, 30 min; GST-TFs on glutathione beads, 16-mer random dsDNA library, 0.1% formaldehyde crosslink after washing; high values mean tight binding
# [1] = target: T1, FLI1 (Homo sapiens, UniProt Q01543 1-452); details: protein: recombinant; tags: N-terminal GST; dsDNA, one strand shown
# T1 sequence: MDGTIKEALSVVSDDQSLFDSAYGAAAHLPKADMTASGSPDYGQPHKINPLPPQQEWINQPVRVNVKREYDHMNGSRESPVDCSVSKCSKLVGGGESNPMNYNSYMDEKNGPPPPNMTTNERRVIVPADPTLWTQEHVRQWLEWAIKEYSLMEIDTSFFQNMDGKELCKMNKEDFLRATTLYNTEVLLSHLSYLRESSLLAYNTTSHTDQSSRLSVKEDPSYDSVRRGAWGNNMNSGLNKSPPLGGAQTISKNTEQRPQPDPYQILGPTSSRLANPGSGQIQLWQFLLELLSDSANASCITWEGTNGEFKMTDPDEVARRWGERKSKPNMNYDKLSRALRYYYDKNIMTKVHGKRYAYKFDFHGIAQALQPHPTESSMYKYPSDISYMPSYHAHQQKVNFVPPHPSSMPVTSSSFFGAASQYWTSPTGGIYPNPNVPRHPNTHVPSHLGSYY
# Method in brief: (§1)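 A tag-only sample was pooled with DNA-barcoded human transcription factors that had been expressed in yeast as GST fusions and captured on glutathione beads. The pools were incubated for 30 min at room temperature with 200 nmole of a random double-stranded 16-mer DNA library in Tris/NaCl/DTT/glycerol buffer, then washed, crosslinked with 0.1% formaldehyde, proximity-ligated (BsaI/T4 ligase, 1 h, 37 °C), PCR-amplified and sequenced on an Illumina NextSeq500. Binding signal is each hexamer's read frequency for a factor divided by its frequency for the tag-only sample.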
# [2] = target: T2, ELK1 (Homo sapiens, UniProt P19419 1-428); details: protein: recombinant; tags: N-terminal GST; dsDNA, one strand shown
# T2 sequence: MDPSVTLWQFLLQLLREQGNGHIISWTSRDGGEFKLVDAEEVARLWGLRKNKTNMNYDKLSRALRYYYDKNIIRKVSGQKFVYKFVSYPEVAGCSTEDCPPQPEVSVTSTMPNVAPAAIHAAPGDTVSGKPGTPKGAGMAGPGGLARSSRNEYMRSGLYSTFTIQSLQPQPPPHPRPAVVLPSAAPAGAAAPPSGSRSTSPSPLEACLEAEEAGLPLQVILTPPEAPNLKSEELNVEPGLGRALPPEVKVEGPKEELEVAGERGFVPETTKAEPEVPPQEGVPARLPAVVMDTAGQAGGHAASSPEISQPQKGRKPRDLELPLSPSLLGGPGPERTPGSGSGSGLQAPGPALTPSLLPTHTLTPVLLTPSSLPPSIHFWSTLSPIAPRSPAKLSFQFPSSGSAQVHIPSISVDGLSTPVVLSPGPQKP
# Method in brief: as §1
# [3] = target: T3, GABPA (Homo sapiens, UniProt Q06546 1-454); details: protein: recombinant; tags: N-terminal GST; dsDNA, one strand shown
# T3 sequence: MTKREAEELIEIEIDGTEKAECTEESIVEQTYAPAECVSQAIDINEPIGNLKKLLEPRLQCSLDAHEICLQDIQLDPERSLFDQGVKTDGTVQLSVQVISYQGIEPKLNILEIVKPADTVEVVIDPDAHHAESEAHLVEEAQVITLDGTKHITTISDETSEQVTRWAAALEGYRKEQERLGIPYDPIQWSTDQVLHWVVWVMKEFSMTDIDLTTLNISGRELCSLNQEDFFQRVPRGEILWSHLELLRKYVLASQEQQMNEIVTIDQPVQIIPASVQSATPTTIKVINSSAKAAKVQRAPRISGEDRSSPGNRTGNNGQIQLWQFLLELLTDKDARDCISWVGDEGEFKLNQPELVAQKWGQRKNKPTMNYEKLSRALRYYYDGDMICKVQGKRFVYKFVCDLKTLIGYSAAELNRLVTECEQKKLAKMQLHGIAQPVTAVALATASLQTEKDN
# Method in brief: as §1
# [4] = target: T4, ERG (Homo sapiens, UniProt P11308 1-479); details: protein: recombinant; tags: N-terminal GST; dsDNA, one strand shown
# T4 sequence: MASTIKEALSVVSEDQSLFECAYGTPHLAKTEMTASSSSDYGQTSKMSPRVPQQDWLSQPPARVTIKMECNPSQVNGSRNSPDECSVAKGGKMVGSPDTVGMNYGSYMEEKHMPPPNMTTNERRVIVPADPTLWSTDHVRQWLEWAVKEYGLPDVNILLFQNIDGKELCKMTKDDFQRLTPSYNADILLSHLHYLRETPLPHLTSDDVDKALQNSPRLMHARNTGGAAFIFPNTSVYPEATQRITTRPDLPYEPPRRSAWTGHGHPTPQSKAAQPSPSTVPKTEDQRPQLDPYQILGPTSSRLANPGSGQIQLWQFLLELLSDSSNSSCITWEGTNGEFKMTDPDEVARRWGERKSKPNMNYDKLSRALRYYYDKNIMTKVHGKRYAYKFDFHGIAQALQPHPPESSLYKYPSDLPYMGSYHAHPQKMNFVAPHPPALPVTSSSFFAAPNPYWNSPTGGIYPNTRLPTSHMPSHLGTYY
# Method in brief: as §1
# [5] = target: ELF1 (Homo sapiens, UniProt P32519 1-619); details: protein: recombinant; tags: N-terminal GST; dsDNA, one strand shown
# Method in brief: as §1
# [6] = target: T5, EHF (Homo sapiens, UniProt Q9NZC4 1-300); details: protein: recombinant; tags: N-terminal GST; dsDNA, one strand shown
# T5 sequence: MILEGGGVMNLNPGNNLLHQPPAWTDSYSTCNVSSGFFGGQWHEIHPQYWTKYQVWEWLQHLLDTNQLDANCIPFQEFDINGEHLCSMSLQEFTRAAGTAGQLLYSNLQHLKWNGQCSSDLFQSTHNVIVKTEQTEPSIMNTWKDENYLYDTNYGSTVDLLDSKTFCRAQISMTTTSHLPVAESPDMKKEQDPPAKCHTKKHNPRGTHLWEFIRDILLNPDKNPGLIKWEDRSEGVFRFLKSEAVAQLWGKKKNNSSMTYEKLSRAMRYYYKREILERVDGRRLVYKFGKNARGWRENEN
# Method in brief: as §1
# [7] = target: SPI1 (Homo sapiens, UniProt P17947 1-270); details: protein: recombinant; tags: N-terminal GST; dsDNA, one strand shown
# Method in brief: as §1
# [8] = target: SPIB (Homo sapiens, UniProt Q01892 1-262); details: protein: recombinant; tags: N-terminal GST; dsDNA, one strand shown
# Method in brief: as §1
# [9] = target: T6, ELK3 (Homo sapiens, UniProt P41970 1-407); details: protein: recombinant; tags: N-terminal GST; dsDNA, one strand shown
# T6 sequence: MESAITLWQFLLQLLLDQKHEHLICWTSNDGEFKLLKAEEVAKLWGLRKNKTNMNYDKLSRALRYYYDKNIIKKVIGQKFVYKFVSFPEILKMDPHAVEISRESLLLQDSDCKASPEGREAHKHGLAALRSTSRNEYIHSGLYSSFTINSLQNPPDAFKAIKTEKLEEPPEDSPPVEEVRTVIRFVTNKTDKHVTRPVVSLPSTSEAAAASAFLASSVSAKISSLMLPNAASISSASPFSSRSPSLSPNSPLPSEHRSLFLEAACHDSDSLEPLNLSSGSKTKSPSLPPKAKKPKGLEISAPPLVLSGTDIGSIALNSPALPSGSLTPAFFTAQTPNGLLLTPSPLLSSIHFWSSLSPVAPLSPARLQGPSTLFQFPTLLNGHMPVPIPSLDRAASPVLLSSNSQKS
# Method in brief: as §1
# [10] = target: T7, FEV (Homo sapiens, UniProt Q99581 1-238); details: protein: recombinant; tags: N-terminal GST; dsDNA, one strand shown
# T7 sequence: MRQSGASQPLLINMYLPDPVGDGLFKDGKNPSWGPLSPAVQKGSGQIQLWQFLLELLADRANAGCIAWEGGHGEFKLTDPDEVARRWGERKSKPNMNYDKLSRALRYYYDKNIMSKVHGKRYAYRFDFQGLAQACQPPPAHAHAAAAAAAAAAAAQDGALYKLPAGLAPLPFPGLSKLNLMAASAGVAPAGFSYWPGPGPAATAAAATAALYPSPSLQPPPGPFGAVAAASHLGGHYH
# Method in brief: as §1
# [11] = target: ETV5 (Homo sapiens, UniProt P41161 1-510); details: protein: recombinant; tags: N-terminal GST; dsDNA, one strand shown
# Method in brief: as §1
# [12] = target: HSF1 (Homo sapiens, UniProt Q00613 1-529); details: protein: recombinant; tags: N-terminal GST; chain copies: 3; dsDNA, one strand shown
# Method in brief: as §1
# [13] = target: T8, SPIC (Homo sapiens, UniProt Q8N5J4 1-248); details: protein: recombinant; tags: N-terminal GST; dsDNA, one strand shown
# T8 sequence: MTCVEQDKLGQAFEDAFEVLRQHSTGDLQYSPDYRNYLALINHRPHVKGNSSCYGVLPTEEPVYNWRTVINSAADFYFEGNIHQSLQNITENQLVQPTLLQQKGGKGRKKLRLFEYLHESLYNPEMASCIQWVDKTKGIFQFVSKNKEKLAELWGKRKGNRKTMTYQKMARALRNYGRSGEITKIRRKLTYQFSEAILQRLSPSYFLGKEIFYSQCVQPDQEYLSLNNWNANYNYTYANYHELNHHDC
# Method in brief: as §1
# [14] = target: ELF4 (Homo sapiens, UniProt Q99607 1-663); details: protein: recombinant; tags: N-terminal GST; dsDNA, one strand shown
# Method in brief: as §1
# [15] = target: T9, ELK4 (Homo sapiens, UniProt P28324-2 1-405); details: protein: recombinant; tags: N-terminal GST; dsDNA, one strand shown
# T9 sequence: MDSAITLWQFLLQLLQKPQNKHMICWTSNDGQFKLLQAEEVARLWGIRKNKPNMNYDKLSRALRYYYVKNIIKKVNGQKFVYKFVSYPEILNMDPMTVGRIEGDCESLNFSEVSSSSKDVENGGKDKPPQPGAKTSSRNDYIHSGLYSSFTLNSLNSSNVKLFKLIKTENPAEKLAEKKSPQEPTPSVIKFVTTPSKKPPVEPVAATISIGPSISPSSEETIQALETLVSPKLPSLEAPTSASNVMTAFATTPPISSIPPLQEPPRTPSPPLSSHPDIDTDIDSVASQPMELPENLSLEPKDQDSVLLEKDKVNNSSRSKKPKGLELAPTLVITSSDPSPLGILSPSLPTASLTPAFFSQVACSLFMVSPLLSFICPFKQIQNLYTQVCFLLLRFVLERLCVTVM
# Method in brief: as §1
# [16] = target: T10, ETV2 (Homo sapiens, UniProt O00321 1-342); details: protein: recombinant; tags: N-terminal GST; dsDNA, one strand shown
# T10 sequence: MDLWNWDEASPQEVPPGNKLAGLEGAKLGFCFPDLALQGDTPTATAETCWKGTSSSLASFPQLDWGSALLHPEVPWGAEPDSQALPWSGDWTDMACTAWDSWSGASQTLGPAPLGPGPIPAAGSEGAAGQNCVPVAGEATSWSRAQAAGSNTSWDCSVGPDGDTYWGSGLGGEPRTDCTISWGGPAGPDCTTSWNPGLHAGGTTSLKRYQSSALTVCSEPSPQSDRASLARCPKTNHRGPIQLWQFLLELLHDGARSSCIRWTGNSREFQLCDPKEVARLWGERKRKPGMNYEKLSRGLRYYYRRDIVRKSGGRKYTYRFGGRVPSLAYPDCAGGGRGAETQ
# Method in brief: as §1
# [17] = target: T11, ELF3 (Homo sapiens, UniProt P78545 1-371); details: protein: recombinant; tags: N-terminal GST; dsDNA, one strand shown
# T11 sequence: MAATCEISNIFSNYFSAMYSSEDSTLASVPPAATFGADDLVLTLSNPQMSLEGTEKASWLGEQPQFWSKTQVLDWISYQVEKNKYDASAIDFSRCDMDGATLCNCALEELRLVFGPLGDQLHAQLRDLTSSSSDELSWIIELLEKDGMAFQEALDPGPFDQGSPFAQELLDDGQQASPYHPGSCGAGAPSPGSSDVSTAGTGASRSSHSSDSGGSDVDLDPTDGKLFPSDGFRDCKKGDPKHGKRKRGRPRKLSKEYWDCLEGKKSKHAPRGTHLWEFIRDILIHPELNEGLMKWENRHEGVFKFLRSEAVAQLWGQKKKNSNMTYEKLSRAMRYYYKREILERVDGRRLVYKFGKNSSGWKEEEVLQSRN
# Method in brief: as §1
# [18] = target: CRX (Homo sapiens, UniProt O43186 1-299); details: protein: recombinant; tags: N-terminal GST; dsDNA, one strand shown
# Method in brief: as §1
# [19] = target: ETV1 (Homo sapiens, UniProt P50549 1-477); details: protein: recombinant; tags: N-terminal GST; dsDNA, one strand shown
# Method in brief: as §1
# Chain of SPIB (Q01892 whole entry): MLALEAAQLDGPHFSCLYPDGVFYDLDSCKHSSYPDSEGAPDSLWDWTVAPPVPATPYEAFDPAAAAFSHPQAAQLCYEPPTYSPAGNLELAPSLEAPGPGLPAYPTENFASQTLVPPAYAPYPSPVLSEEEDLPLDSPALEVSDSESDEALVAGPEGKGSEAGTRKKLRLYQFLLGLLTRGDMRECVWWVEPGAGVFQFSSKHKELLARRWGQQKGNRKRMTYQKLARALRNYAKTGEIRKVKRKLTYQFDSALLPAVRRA
# Chain of ETV5 (P41161 whole entry): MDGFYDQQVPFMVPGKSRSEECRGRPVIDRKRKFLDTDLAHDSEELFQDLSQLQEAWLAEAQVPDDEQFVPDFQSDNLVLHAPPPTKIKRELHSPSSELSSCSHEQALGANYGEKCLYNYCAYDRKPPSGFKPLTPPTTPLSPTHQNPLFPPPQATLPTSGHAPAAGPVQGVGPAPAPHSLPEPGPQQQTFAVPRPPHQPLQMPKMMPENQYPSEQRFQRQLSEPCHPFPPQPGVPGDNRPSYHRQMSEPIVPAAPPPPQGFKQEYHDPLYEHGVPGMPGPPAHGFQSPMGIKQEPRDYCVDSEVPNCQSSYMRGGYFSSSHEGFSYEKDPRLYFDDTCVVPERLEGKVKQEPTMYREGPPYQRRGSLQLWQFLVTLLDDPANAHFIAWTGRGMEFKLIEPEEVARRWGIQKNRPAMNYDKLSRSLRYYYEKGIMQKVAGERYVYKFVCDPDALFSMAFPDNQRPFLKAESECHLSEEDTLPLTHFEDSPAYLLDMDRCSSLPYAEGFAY
# Chain of ELF4 (Q99607 whole entry): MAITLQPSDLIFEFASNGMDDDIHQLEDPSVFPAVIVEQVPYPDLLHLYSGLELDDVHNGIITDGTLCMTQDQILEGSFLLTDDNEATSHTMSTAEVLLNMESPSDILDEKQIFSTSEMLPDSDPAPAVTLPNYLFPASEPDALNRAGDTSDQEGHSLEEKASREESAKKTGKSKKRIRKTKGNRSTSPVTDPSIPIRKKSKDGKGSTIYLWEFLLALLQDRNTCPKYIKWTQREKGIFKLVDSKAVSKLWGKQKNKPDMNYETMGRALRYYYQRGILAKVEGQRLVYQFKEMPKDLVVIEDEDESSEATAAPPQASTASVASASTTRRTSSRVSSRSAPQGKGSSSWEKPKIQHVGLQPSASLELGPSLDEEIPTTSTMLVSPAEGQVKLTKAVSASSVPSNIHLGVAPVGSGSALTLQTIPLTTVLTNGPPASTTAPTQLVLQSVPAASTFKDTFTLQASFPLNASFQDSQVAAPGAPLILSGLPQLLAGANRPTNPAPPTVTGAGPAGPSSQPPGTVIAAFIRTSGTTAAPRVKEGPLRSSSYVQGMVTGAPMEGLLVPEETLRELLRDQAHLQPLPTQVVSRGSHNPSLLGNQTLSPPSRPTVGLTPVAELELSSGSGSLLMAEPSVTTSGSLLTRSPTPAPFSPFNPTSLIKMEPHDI
# Chain of CRX (O43186 whole entry): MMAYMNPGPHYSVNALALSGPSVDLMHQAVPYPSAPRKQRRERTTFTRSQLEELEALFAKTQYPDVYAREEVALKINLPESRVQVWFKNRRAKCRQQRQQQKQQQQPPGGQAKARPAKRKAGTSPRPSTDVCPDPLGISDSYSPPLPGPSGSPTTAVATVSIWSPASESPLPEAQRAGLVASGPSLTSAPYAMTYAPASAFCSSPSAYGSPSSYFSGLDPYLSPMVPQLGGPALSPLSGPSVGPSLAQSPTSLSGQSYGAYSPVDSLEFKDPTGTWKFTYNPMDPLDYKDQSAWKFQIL
# Chain of HSF1 (Q00613 whole entry): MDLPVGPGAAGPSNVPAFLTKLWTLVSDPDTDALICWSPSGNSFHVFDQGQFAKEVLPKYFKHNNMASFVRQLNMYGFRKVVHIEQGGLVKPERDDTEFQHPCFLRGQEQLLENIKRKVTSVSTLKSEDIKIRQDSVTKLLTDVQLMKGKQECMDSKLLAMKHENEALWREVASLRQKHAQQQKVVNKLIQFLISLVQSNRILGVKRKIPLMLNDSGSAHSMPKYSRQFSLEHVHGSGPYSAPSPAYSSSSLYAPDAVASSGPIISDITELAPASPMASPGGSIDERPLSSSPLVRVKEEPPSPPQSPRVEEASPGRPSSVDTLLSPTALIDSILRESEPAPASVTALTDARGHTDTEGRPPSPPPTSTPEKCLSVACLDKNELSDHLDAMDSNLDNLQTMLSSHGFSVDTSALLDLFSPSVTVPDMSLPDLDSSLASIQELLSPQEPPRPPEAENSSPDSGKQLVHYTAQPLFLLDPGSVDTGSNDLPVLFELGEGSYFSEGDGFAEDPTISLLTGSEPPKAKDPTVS
# Chain of ELF1 (P32519 whole entry): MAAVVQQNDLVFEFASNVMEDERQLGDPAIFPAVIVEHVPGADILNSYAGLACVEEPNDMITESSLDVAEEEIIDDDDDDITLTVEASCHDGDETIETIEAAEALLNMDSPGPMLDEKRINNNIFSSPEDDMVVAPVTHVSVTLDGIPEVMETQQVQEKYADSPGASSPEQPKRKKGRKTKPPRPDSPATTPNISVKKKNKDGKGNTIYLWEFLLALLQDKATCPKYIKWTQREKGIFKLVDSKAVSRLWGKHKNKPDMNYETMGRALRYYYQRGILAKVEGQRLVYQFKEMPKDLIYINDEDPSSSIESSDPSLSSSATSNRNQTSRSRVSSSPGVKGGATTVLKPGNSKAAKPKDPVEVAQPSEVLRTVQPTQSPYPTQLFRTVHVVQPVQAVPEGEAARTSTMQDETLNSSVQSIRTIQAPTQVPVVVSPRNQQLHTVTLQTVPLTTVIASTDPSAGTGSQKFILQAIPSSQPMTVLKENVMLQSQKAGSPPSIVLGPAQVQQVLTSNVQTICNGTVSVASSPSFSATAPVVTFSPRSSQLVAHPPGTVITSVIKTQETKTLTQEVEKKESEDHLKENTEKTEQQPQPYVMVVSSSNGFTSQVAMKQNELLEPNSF
# Chain of ETV1 (P50549 whole entry): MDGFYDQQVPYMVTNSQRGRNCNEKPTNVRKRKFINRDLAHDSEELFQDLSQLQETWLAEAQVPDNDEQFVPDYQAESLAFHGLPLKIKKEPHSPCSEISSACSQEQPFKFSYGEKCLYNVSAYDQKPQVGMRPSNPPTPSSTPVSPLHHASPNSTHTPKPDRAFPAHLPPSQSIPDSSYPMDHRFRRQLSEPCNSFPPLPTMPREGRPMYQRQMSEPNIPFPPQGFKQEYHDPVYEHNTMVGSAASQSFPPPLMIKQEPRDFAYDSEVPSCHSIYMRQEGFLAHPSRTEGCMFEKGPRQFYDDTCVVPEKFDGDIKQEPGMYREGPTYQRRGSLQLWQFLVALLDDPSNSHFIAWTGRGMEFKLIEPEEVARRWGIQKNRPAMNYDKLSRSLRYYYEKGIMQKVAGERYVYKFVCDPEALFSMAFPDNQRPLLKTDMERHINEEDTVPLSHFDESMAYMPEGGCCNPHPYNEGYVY
sequence,measurement,setting,value
CCGCAT,binding signal,[1],"1.61 fold enrichment (6-mer frequency, TF over GST control)"
same,binding signal,[2],"1.59 fold enrichment (6-mer frequency, TF over GST control)"
same,binding signal,[3],"1.54 fold enrichment (6-mer frequency, TF over GST control)"
same,binding signal,[4],"1.52 fold enrichment (6-mer frequency, TF over GST control)"
same,binding signal,[5],"1.58 fold enrichment (6-mer frequency, TF over GST control)"
same,binding signal,[6],"1.61 fold enrichment (6-mer frequency, TF over GST control)"
same,binding signal,[7],"1.99 fold enrichment (6-mer frequency, TF over GST control)"
same,binding signal,[8],"1.55 fold enrichment (6-mer frequency, TF over GST control)"
same,binding signal,[9],"1.6 fold enrichment (6-mer frequency, TF over GST control)"
same,binding signal,[10],"1.49 fold enrichment (6-mer frequency, TF over GST control)"
same,binding signal,[11],"1.65 fold enrichment (6-mer frequency, TF over GST control)"
same,binding signal,[12],"1.13 fold enrichment (6-mer frequency, TF over GST control)"
same,binding signal,[13],"1.53 fold enrichment (6-mer frequency, TF over GST control)"
same,binding signal,[14],"1.62 fold enrichment (6-mer frequency, TF over GST control)"
same,binding signal,[15],"1.31 fold enrichment (6-mer frequency, TF over GST control)"
same,binding signal,[16],"1.52 fold enrichment (6-mer frequency, TF over GST control)"
same,binding signal,[17],"1.95 fold enrichment (6-mer frequency, TF over GST control)"
same,binding signal,[18],"1.19 fold enrichment (6-mer frequency, TF over GST control)"
same,binding signal,[19],"1.59 fold enrichment (6-mer frequency, TF over GST control)"

# Source: article PMC7862700, “An all-to-all approach to the identification of sequence-specific readers for epigenetic DNA modifications on cytosine”
